Nine compounds from PubChem BioAssay (Tox21) can be followed below.

Assay [1] concerns the target Retinoic acid receptor RXR-alpha (Homo sapiens) (UniProt P19793). As to the kind of experiment: qHTS assay to identify small molecule agonists of the RXR signaling pathway (AID 1159527; calls by dose curve; also: nearly all actives have a fitted effect of over 35% in size; also: potency is read from the fitted curve at half-maximal effect). The gist of the method:
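Using 9-cis retinoic acid as the reference agonist, chemicals were tested in HEK 293T cells […] for 16 hr; substrate loading lasted 2 hr at room temperature.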

A short description of assay [2]: qHTS assay to identify small molecule agonists of the RXR signaling pathway - cell viability counter screen (AID 1159529). Also: series mostly up to about 77 µM; nearly all actives have a fitted effect of over 50% in size. The gist of the method: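 Compounds dissolved in DMSO were pinned onto HEK 293T cells carrying a beta-lactamase reporter under RXR-alpha control and incubated 16 hr. Cytotoxicity was then quantified by CellTiter-Glo luminescence.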
A short description of assay [3]: qHTS assay to identify small molecule antagonists of the retinoid acid receptor (RAR) signaling pathway - cell viability counter screen (AID 1159551). Also: nearly all actives have a fitted effect of over 35% in size. In short, it runs like this: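 C3RL4 RARE-luciferase cells, 1,000/well, incubated overnight, then dosed with compound plus 1 uM retinol (final). After 6 hr at 37 C, viability read by CellTiter-Glo ATP luminescence following 30 min at room temperature.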

Assay [4] in a line: qHTS assay to identify small molecule antagonists of the retinoic acid receptor (RAR) signaling pathway (AID 1159552; also: nearly all actives have a fitted effect of over 50% in size). The gist of the method: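 Test chemicals and DMSO controls were pin-transferred onto C3RL4 cells a day after seeding; retinol (1 uM final) followed at once. Luminescent reporter output was quantified after 6 hr of co-incubation and 30 min with detection reagent.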

Assay [5] is described as follows: qHTS assay to identify small molecule antagonists of the estrogen related receptor (ERR) signaling pathway from Tox21 library - cell viability counter screen (AID 1224834). Also: nearly all actives have a fitted effect of over 30% in size. The gist of the method: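 ERR reporter cells, 2,000 per well, rested 6 h, then exposed to compound in DMSO for 17.5 hours at 37 C. Viability read as fluorescence after 30 min with CellTiter-Fluor.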

The target in assay [6] is Luciferin 4-monooxygenase (Photinus pyralis) (UniProt P08659). In words: qHTS assay to identify small molecule inhibitors of firefly luciferase (AID 1224835). Also: series mostly up to about 120 µM; nearly all actives have a fitted effect of over 25% in size. In short, it runs like this:
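Quantitative HTS format; KM concentrations of both substrates. Purified P. pyralis FLuc activity quantified from luminescence images.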

Assay [7] can be described thus: qHTS assay to identify small molecule agonists of the constitutive androstane receptor (CAR) signaling pathway - cell viability counter screen (AID 1224836). Also: series mostly up to about 92 µM; nearly all actives have a fitted effect of over 45% in size. In short, it runs like this:
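23 h treatment, 37 C, 5% CO2. Cell line: HepG2 stably expressing hCAR with a CYP2B6-2.2kb construct. Co-treatment: PK11195, 0.75 uM final. Read-out: CellTiter-Fluor fluorescence intensity.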

A short description of assay [8]: qHTS assay to identify small molecule antagonists of the constitutive androstane receptor (CAR) signaling pathway - cell viability counter screen (AID 1224837). Also: series mostly up to about 92 µM; nearly all actives have a fitted effect of over 45% in size. In short, it runs like this:
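HepG2 cells stably carrying hCAR and CYP2B6-2.2kb reporter, stimulated with 50 nM CITCO and compounds at 15 concentrations for 23 h at 37 C. Viability measured by CellTiter-Fluor fluorescence.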

The target in assay [9] is Nuclear receptor subfamily 1 group I member 3 (Homo sapiens) (UniProt Q14994). In words: qHTS assay to identify small molecule antagonists of the constitutive androstane receptor (CAR) signaling pathway (AID 1224838). Also: nearly all actives have a fitted effect of over 40% in size. In short, it runs like this: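 HepG2 cells stably carrying hCAR and a CYP2B6-2.2kb luciferase reporter, seeded 4 hrs before compound (15 concentrations). Stimulated with 50 nM CITCO for 24 hr at 37 C. ONE-Glo luminescence read after 30 min at room temperature.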
Sequence of Nuclear receptor subfamily 1 group I member 3 (Homo sapiens) (Q14994 whole entry, looked up): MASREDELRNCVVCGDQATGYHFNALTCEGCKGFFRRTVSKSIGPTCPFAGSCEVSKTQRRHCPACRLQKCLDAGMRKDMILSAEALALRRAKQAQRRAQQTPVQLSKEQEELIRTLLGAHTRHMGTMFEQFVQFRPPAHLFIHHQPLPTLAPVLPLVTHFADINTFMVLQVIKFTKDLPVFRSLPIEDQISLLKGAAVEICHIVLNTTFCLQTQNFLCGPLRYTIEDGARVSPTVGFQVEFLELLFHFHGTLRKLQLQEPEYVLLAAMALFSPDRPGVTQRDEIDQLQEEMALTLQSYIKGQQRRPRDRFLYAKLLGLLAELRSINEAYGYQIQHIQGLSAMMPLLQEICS

Assay [10] has the same target. In words: qHTS assay to identify small molecule agonists of the constitutive androstane receptor (CAR) signaling pathway (AID 1224839). Also: nearly all actives have a fitted effect of over 15% in size. Also: potency is read from the fitted curve at half-maximal effect. The gist of the method: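 Compounds tested at 15 concentrations on HepG2 cells stably harbouring hCAR and CYP2B6-2.2kb reporter constructs, co-treated with PK11195 (0.75 uM final), 24 h at 37 C; luminescent reporter signal quantified.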

The nature of assay [11]: qHTS assay to identify small molecule antagonists of the estrogen related receptor signaling pathway with the pleiotropic PPARgamma coactivator (PGC) from Tox21 10K library - cell viability counter screen (AID 1224840; active = well fitted cell-killing curve with a large enough effect in the repeat runs, not every such curve was filed as active; also: nearly all actives have a fitted effect of over 40% in size). The gist of the method: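 PGC/ERR cells (2,000/well) plated 6 h, then compound-treated for 17.5 h at 37 C. Viability measured by CellTiter-Fluor fluorescence after 30 min at 37 C, multiplexed with the pathway assay.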

Assay [12] in a line: qHTS assay to identify small molecule agonists of the retinoic acid receptor (RAR) signaling pathway (AID 1159553). In short, it runs like this: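 C3RL4 RARE-luciferase cells were seeded at 1,000/well and grown overnight at 37 C, then exposed to compounds for 6 hr at 37 C, 5% CO2. Luciferase reagent was added and luminescence was read after 30 min at room temperature.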
A short description of assay [13]: qHTS assay to identify small molecule antagonists of the estrogen related receptor (ERR) signaling pathway - cell viability counter screen (AID 1224818). Also: series mostly up to about 46 µM. The gist of the method: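 ERR cells, 2,000 per well, compound added after 6 h and incubated 17.5 h at 37 C. Viability read by CellTiter-Fluor fluorescence after a further 30 min at 37 C.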
Assay [14] in a line: qHTS assay to identify small molecule antagonists of the estrogen related receptor (ERR) signaling pathway (AID 1224819;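 also: luminescence from an ERR-driven luciferase reporter measured with One-Glo reagent; series mostly up to about 46 µM; nearly all actives have a fitted effect of over 50% in size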). The gist of the method:
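ERR reporter cell line (NTP) plated at 2,000 cells/well, settled 6 h at 37C/5% CO2, then exposed to LOPAC compounds for 18 h at 37C. One-Glo luciferase luminescence read after 30 min at room temperature.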

A short description of assay [15]: qHTS assay to identify small molecule agonists of the estrogen related receptor (ERR) signaling pathway (AID 1224820). In short, it runs like this: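 Cells: ERR line from NTP, 2,000/well. Pre-incubation 6 h, 37 C/5% CO2. Compound (DMSO) pin transfer, 18 h 37 C. One-Glo, 30 min RT, luminescence.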
Assay [16] has as its system estrogen-related receptor alpha (ERRalpha) with PGC-1alpha coactivator, human. As to the kind of experiment: qHTS assay to identify small molecule antagonists of the estrogen related receptor signaling pathway with the pleiotropic PPARgamma coactivator (PGC) (AID 1224821; calls by dose curve;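 also: series mostly up to about 46 µM; lower luminescence signal means antagonism of PGC/ERR signalling; nearly all actives have a fitted effect of over 50% in size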). The gist of the method:
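Luminescent read-out (One-Glo, 30 min at room temperature) following 18 h treatment of PGC/ERR cells at 37 C with compounds delivered in DMSO. Cells had settled 6 h at 37 C/5% CO2 before dosing.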

The nature of assay [17]: qHTS assay to identify small molecule antagonists of the estrogen related receptor signaling pathway with the pleiotropic PPARgamma coactivator (PGC) cell viability counter screen (AID 1224822; also: series mostly up to about 46 µM). In short, it runs like this: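 PGC/ERR cells rested 6 h, then compound-treated 17.5 h at 37 C. CellTiter-Fluor added for 30 min at 37 C, viability measured by fluorescence intensity.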

Assay [18] is described as follows: qHTS assay to identify small molecule agonists of the estrogen related receptor signaling pathway with the pleiotropic PPARgamma coactivator (PGC) (AID 1224823). In short, it runs like this:
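Steps: plate PGC/ERR cells at 2,000 cells/well; incubate 6 h, 37 C/5% CO2; pin-transfer compounds (DMSO); incubate 18 h, 37 C; add One-Glo; 30 min RT; read luminescence.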

Assay [19] is described as follows: qHTS assay to identify small molecule antagonists of the estrogen related receptor signaling pathway with the pleiotropic PPARgamma coactivator (PGC) from Tox21 10K library (AID 1224841; call rule not given here). The gist of the method:
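PGC/ERR cell line, 2,000 cells/well, pre-incubated 6 hours at 37 C, then exposed to compounds for 18 hours at 37 C; luciferase read with One-Glo luminescence after 30 min at room temperature.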

The nature of assay [20]: qHTS assay to identify small molecule agonists of the estrogen related receptor signaling pathway with the pleiotropic PPARgamma coactivator (PGC) from Tox21 10K library (AID 1224842). Also: nearly all actives have a fitted effect of over 15% in size. The gist of the method:
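PGC/ERR reporter cells (NTP line) were seeded 2,000 per well, rested 6 h at 37 C/5% CO2, then pin-dosed with compounds in DMSO for 18 h at 37 C; luciferase read by One-Glo luminescence after 30 min at room temperature.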

Inconclusive results are not listed. Calls of active or inactive are those of the source. Unless noted, calls follow the shape of the dose curve; as a rule, active = well fitted curve in the direction sought with a large enough effect in the repeat runs; inconclusive = weak or mixed curves; inactive = no such curve, though single readings can be large; an effect the other way counts as inactive or inconclusive.

Sequence of Luciferin 4-monooxygenase (Photinus pyralis) (P08659 whole entry, looked up): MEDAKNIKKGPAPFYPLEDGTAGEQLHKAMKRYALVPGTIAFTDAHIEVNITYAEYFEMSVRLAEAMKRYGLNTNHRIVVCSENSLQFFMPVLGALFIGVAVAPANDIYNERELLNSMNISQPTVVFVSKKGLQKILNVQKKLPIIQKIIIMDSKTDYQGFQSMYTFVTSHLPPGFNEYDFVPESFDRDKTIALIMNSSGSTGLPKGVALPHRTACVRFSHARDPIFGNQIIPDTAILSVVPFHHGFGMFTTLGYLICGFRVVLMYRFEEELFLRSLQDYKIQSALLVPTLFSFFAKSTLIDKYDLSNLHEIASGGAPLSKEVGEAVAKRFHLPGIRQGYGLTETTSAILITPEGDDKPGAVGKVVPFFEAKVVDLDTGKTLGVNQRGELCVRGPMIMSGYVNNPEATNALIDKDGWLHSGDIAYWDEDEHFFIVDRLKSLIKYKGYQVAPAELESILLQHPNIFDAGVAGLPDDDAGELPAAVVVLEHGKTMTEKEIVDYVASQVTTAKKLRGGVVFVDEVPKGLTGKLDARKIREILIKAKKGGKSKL
Sequence of Retinoic acid receptor RXR-alpha (Homo sapiens) (P19793 whole entry, looked up): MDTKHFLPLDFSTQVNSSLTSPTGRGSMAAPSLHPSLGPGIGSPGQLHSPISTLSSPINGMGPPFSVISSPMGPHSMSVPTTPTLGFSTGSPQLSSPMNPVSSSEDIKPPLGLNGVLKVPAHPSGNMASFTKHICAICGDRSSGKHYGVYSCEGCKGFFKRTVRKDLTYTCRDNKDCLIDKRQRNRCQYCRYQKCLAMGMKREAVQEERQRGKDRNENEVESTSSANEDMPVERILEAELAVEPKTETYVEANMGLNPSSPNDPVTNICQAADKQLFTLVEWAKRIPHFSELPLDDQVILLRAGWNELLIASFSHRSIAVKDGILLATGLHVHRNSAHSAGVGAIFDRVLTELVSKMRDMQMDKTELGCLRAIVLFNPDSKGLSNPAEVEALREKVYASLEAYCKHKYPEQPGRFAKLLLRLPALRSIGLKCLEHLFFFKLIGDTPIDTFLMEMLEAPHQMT

Turning to `CC(=O)NCCO`, the Potency result in assay [1], in assay [2], in assay [3], in [4], in assay [5] and in assay [6] was “inactive” each time. For the same compound, the Potency entry in [7], in [8], in [9], in assay [10] and in assay [11] was “inactive” throughout.

`CC12CC3CC(C)(C1)CC(N)(C3)C2`: the Potency entry in assay [1], in [2], in [3], in assay [12], in assay [14] and in [16] was “inactive” each time. In addition, the Potency result in assay [5], in assay [6], in [8], in assay [9], in [10] and in assay [11] was “inactive” throughout. Also, the Potency result in assay [19] and in assay [20] was “inactive” in each case. The result in [13], in [15], in assay [17] and in assay [18] was inactive.

On to `ClC1=C(Cl)C1(Cl)Cl`, for which the Potency result in assay [1], in assay [2], in assay [3], in assay [5], in [6] and in [7] was “inactive” throughout. Moreover, the Potency entry in [8], in assay [9], in assay [10], in assay [11], in [19] and in assay [20] was “inactive” in each case.

Consider `N[C@@H](Cc1cc(I)c(O)c(I)c1)C(=O)O`, for which the Potency entry in assay [1], in [2], in assay [3], in assay [12], in assay [6] and in [8] was “inactive” throughout. Also, the Potency result in assay [9], in assay [19] and in assay [20] was “inactive” in each case.

Consider `CCCCCCCCCCCC(=O)OCC(O)CO` (configuration not stated), for which the Potency in assay [1] was 54.9 µM (active). Further, the Potency result in assay [3], in [4], in assay [12], in assay [5], in [7] and in [8] was “inactive” throughout. Moreover, the Potency entry in [9], in assay [10], in assay [11], in assay [19] and in [20] was “inactive” each time.

Take `Cc1cc(CCCOc2c(C)cc(-c3noc(C(F)(F)F)n3)cc2C)on1`: the Potency entry in assay [1], in [2], in [4], in assay [12], in [5] and in [6] was “inactive” in each case. The Potency entry in [7], in assay [8], in [9] and in assay [11] was “inactive” throughout. In addition, the Potency in assay [10] was 23.7 µM (active).

Turning to `Nc1ccn([C@H]2CS[C@@H](CO)O2)c(=O)n1`, the Potency entry in assay [1], in assay [3], in assay [4], in [12], in assay [5] and in assay [6] was “inactive” each time. Further, the Potency result in [7], in assay [8], in assay [9], in [10] and in [11] was “inactive” each time.

Consider `CCCCOCCOC(=O)c1cccnc1`, for which the Potency result in assay [1], in assay [2], in assay [3], in assay [6], in [8] and in assay [9] was “inactive” throughout. The Potency result in assay [10] and in assay [11] was “inactive” each time.

Turning to `Cc1ccc2c(c1)CCCN2`, the Potency result in [1], in assay [3], in [4], in assay [12], in [5] and in assay [6] was “inactive” in each case. Moreover, the Potency entry in [7], in assay [8], in assay [9] and in [11] was “inactive” throughout.
